# Assay results published in ChEMBL document CHEMBL3988442, “University of Dundee, Small-Polar-MMV Screening Library” (2021).
# Target: AMP-activated protein kinase, AMPK (Homo sapiens) (UniProt P54646+O43741+P54619+Q9UGJ0+Q9Y478+Q13131+Q9UGI9)
# Assay: AMP-dependent Kinase enzyme assay. An in vitro enzyme assay that detects ADP turnover that is directly proportional to AMPK activity. This uses naive AMPK that is activated during the assay with MK-8722
# Assay type: functional
# Design: scale not given: direction of the effect not stated beside the values
# Details: 30 µM
row,Compound,Percent Effect [%]
1,COc1ccc(NC(=O)Cc2c(C)nn(C)c2C)cc1F,1.16
2,CCNC(=O)c1ccc(NC(=O)N(C)Cc2cc(C)on2)cc1,16.8
3,CC(C)c1nn(C)c(N(C)C)c1CNCc1ccnc(N(C)C)c1,-12.6
4,O=C(CCCN1CCCCC1)N[C@H](C(=O)O)c1cccc(F)c1F,6.38
5,O=C(Cn1nc2ccccc2n1)N1CCCC(O)(CO)C1 (stereo not given),-6.31
6,CCn1nc(C)c(C(C)Nc2cc(C3CCNCC3)nc(C)n2)c1C (stereo not given),0.304
7,Cc1c(NCCO)cccc1OC1CCCC1,-6.27
8,CN(CCc1ccccn1)C(=O)Cn1cc(-c2ccccc2)nn1,-0.117
9,CN(Cc1ccc(F)cc1F)Cc1cc2c(cc1Br)OCCO2,-3.85
10,Cc1nnsc1CNC(=O)Nc1cccc(N2CCN(C)C2=O)c1,-11
11,CCC(=O)Nc1cccc(OCC(=O)N2CC=CC2C(C)C)c1 (stereo not given),-4.81
12,CCN(CC)S(=O)(=O)c1cc(Br)ccc1OC,-4.57
13,Cc1ccc(OCC(=O)N2CCOCC(O)(CN3CCCC3)C2)cc1C (stereo not given),8.56
14,CSCCC(=O)N1CCN(CC(C)O)CC1 (stereo not given),-1.95
15,Cc1nc(C)c(C(=O)N2CCCc3c(F)ccc(F)c32)o1,-2.55
16,COc1cc(N2CCN(Cc3ccsc3)C(CCO)C2)nc(N)n1 (stereo not given),-5.18
17,O=C(CC1COCCN1)N1CCC(N2CCc3ccccc3C2)CC1 (stereo not given),-4.72
18,CCc1nc(C)c(CN2CCOC(Cc3cccc4ccccc34)C2)[nH]1 (stereo not given),-0.756
19,CCOC(=O)c1n[nH]cc1CN1CCOC(Cc2ccccc2)C1 (stereo not given),-0.201
20,COc1cc(CN2CCC(COCc3ccccc3)CC2)cc(OC)c1,0.75

row,Compound,Percent Effect [%]
1,CN(c1ncc(S(N)(=O)=O)s1)C1CCc2ccccc2C1 (stereo not given),5.32
2,COc1c(F)cc(NC(=O)N2CCC(CSC)C2)cc1F (stereo not given),2.71
3,Cc1ccc(OCCn2cnc3oc(C)c(C(=O)O)c3c2=O)cc1,15.5
4,Cc1ccc(-c2noc(Cn3nc(C(N)=O)ccc3=O)n2)cc1,5.62
5,CN(C(=O)c1ccccn1)c1nnc(C2CCOC2)s1 (stereo not given),9.22
6,Cc1noc(C2CCN(Cn3cc(Cl)cn3)CC2)n1,2.75
7,CN1CCCN(C[C@@H]2CN(c3nc(C(N)=O)cs3)C[C@@H]2CO)CC1,-0.955
8,CCOC(=O)c1n[nH]cc1CN1CCOC(Cc2ccc(OC)cc2)C1 (stereo not given),2.27
9,Cc1nc(CN2CCN(S(=O)(=O)N3CCOCC3)CC2)oc1C,-4.75
10,CN(C)C(CNC(=O)OCC(F)(F)F)c1ccsc1 (stereo not given),-1.15
11,NC(=O)CC1CCCN(c2cncc(OCc3ccccc3)n2)C1 (stereo not given),20.7
12,O=C(NCC1CCOC1)c1cc(-c2ccc(Cl)cc2)n[nH]1 (stereo not given),1
13,CN(Cc1cscn1)Cc1cc2c(cc1Br)OCO2,-7.36
14,CCN(CC)c1nc2sc(C(=O)N3CCNC(=O)C3)cc2s1,3.77
15,O=C(Cc1ccon1)NC1CCCN(c2ccccc2F)C1=O (stereo not given),1.71
16,CCC(C(=O)N(Cc1ccccc1OC)C1CC1)n1cccn1 (stereo not given),0.528
17,Clc1snnc1CN(Cc1cccs1)C1CC1,3.68
18,c1ccc2c(NC3CCc4ncnn4C3)ncnc2c1 (stereo not given),2.92
19,CN(CCc1ccncc1)CCc1nccs1,1.48
20,CCc1nn(C)c(Cl)c1CN1CCCC2(C1)CN(C)C(=O)O2 (stereo not given),5.15
